Assay results taken from PubChem BioAssay (NCATS).
Results filed as inconclusive are left out. Calls of active or inactive are those of the source. The call rests on the fitted dose curve; in most records, active means well fitted inhibition curve with a large enough effect; inconclusive means small, poorly fitted or top-dose-only effect, or effect the other way; inactive means flat fitted curve, though single readings scatter.

experiment: qHTS for Inhibitors of Plasmodium falciparum (GB4) proliferation (AID 504315); further: nearly all actives have a fitted effect of over 50% in size; settings: P. falciparum GB4 in erythrocytes, SYBR Green DNA, 72 h; series mostly up to 6.7 µM
Description: Plasmodium falciparum is a virulent malarial parasite that kills 1-2 million people worldwide each year. Malaria not only inflicts tremendous suffering and morbidity on the human population, but has dramatically influenced the course of civilization with profound sociological and economic implications (Shah, S. 2010). Transmitted by mosquitoes, the sporozoite form of the parasite enters the blood stream to infect hepatocytes, where they become merozoites that infect red blood cells (erythrocytes). Within erythrocytes, merozoites begin a […] cycle of growth and division, after which the parasite is released to infect new red blood cells. Gametocytes, which form within erythrocytes as well, circulate in the bloodstream and are ingested by the mosquito, thereby completing the life cycle (see CDC website). To profile malarial lines for differential chemical responses and to identify inhibitors of malarial growth, an assay that measures P. falciparum growth and replication within erythrocytes was employed. This assay uses a DNA binding fluorescent dye (SYBR Green) to detect parasite DNA following cell lysis. Because mature erythrocytes lack DNA, only Plasmodium-derived DNA is detected. The P. falciparum line cp250, derived from a malarial isolate from Cambodia, (Mu, J., et al. 2010) was added to the panel of lines, Dd2, HB3, 7G8 and GB4 in this study. Laboratory of Assay Development and Screening Technology [ADST] and NIH Chemical Genomics Center [NCGC] Boston University, Chemistry Department, Center for Chemical Methodology and Library Development [CMLD-BU] NIH National Institute of Allergy and Infectious Diseases [NIAID]
ADST Assay Protocol Summary: The 1536-well SYBR Green viability assay was based on the method of Bennett et al (2004) and described previously in 1536-well format (Yuan J., et al. 2009). For screening 3 ul culture medium was dispensed into 1536 well black clear bottom plates (Aurora Biotechnologies) using a Multidrop Combi (Thermo Fisher Scientific Inc.), 23 nL compounds in DMSO were added by a pin transfer (Cleveland, P.H. and Koutz, P.J, 2005) using a pin tool-based delivery system (Kalypsys), and 5 ul of erythrocytes infected with P. falciparum one of five lines (cp250, Dd2, HB3, 7G8 or GB4, 0.3% parasitemia, 2.5% hematocrit final concentration) were added. The plates were incubated at 37C in a humidified incubator in 5% CO2 for 72 h, and 2 ul lysis buffer (20 mM Tris HCl, 10 mM EDTA, 0.16% saponin, 1.6% triton X, 10X SYBR Green I (supplied as 10,000X final concentration by Invitrogen) was added to each well. The plates were mixed for 25 sec with gentle shaking and incubated overnight at room temperature in the dark. The following morning, fluorescence intensity at 485(14) nm excitation and 535(25) nm emission wavelengths was measured on an EnVision (Perkin Elmer) plate reader. Plate reads were normalized relative to the control inhibitor (0.29 uM artemisinin) and vehicle (DMSO) wells present on each plate and then corrected by an algorithm using vehicle-only control plates at the beginning and end of the compound plate stack. References Shah, S. (2010). The Fever: how malaria has ruled humankind for 500,000 years. New York, Sarah Crichton Books. CDC web site, http://www.cdc.gov/malaria/about/biology/index.html Mu, J., Myers, R.A., Jiang, H., Liu, S., Ricklefs, S., Waisberg, M., Chotivanich, K., Wilairatana, P., Krudsood, S., White, N.J., et Plasmodium falciparum genome-wide scans for positive selection, recombination hot spots and resistance to antimalarial drugs Nature Genetics 2010, 42, pp 268-271 Bennett TN, Paguio, M., Gligorijevic, B., Seudieu, C., Kosar, A. D., Davidson, E., and Roepe, P. D. Novel, rapid, and inexpensive cell-based quantification of antimalarial drug efficacy Antimicrobial Agents Chemother. 2004, 48(5): pp 1807-10 Yuan J, Johnson RL, Huang RL, Wichterman J, Jiang HY, Hayton K, Fidock DA, Wellems TE, Inglese J, Austin CP, Su XZ. […]
Potency means the concentration at half of the fitted maximal effect.

Potency, inactive:
CC1(OC(=O)CCc2ccccc2)C(=O)C=C2C=C(c3ccc(C#N)cc3)N(Cc3ccco3)C=C2C1=O (stereo not given)
C[C@@H](c1ccccc1)N1C(=O)[C@@H]2[C@H]3[C@H](O)[C@H](O)CC(=NNC(=O)OCc4ccccc4)[C@@H]3CC[C@H]2C1=O
CCCCC1=CC2=CC(=O)C(C)(OC(=O)CC)C(=O)C2=CN1c1ccc(OC)cc1 (stereo not given)
CC1(OC(=O)CCc2ccccc2)C(=O)C=C2C=C(c3ccc(C#N)cc3)N(CCc3c[nH]c4ccccc34)C=C2C1=O (stereo not given)
CC#CCN1c2ccccc2[C@]23C[C@@H](C(=O)OC)N(C(C)=O)C2=NC(C(=O)OC)=C(C(=O)OC)[C@H]13
COC(=O)CCC(=O)OC1(C)C(=O)C2=CN(Cc3ccc(OC)cc3)C(c3ccc(OC)cc3)=CC2=C(Br)C1=O (stereo not given)
CC(C)CON=C1C[C@@H](O)[C@@H](O)[C@@H]2[C@H]3C(=O)N(C4CCCCC4)C(=O)[C@@H]3CC[C@H]12
COC(=O)C1=C(C(=O)OC)[C@@H]2Nc3ccccc3[C@@]23C[C@@H](C(=O)OC)N(C(=O)c2ccco2)C3=N1
COC(=O)[C@]1(C)C=C[C@@H](C)[C@H](c2ccccc2Br)N1C(=O)C(F)(F)F
CCCCC1=CC2=C(c3ccco3)C(=O)C(C)(OC(=O)c3ccc(OC)cc3)C(=O)C2=CN1C1CCCC1 (stereo not given)
C=C(C)C(=O)c1ccc2c(c1)OCO2
CC(CCN1CCCCc2nc(C)c(C)cc21)=NO[C@@H](C)c1cn([C@H](CO)Cc2ccccc2)nn1
C=C[C@@]1(C)CC[C@H](O)[C@H]2C(=O)CCC[C@H]21
CCCCCCCc1cc2ccccc2c2c(C(=O)OC)c(-c3ccccc3)c(C(=O)OC)n12
CCOC(=O)CN1C(=O)N[C@@H](CCc2ccccc2)C(C(=O)OC)=C1C
C=CCN1C=C2C(=O)C(C)(OC(=O)CCC(=O)OC)C(=O)C(Br)=C2C=C1c1ccc(OC)cc1 (stereo not given)
COC(=O)CCC(=O)OC1(C)C(=O)C=C2C=C(C3CC3)N(C3CCCCC3)C=C2C1=O (stereo not given)
C=CCN1c2ccccc2[C@]23C[C@@H](C(=O)OC)N(C(=O)C4CCC4)C2=NC(C(=O)OC)=C(C(=O)OC)[C@H]13
CCCCC1=CC2=C(c3ccco3)C(=O)C(C)(OC(=O)c3ccc(OC)cc3)C(=O)C2=CN1CCOC (stereo not given)
CCCCS(=O)(=O)N1C2=NC(C(=O)OC)=C(C(=O)OC)[C@@H]3N(C)c4ccc(OC)cc4[C@]23C[C@H]1C(=O)OC
COC(=O)CCCC1=CC2=C(c3ccccc3)C(=O)C(C)(OC(=O)C3CCCC3)C(=O)C2=CN1C1CCCC1 (stereo not given)
COC(=O)[C@@H](NC(=O)N1CCc2nc(-c3ccccc3)c3c(c2C1)CO[C@@H](C)C3)C(C)C
C=CCN1c2ccccc2[C@]23C[C@@H](C(=O)OC)N=C2NC(C(=O)OC)=C(C(=O)OC)[C@H]13
COCCN1C(=O)N[C@@H](c2cccc(F)c2)C(C(=O)OC)=C1C
CCCCC1=CC2=CC(=O)C(C)(OC(=O)CC)C(=O)C2=CN1c1ccncc1 (stereo not given)
COC(=O)CCCC1=CC2=C(c3ccccc3)C(=O)C(C)(OC(=O)C3CCCC3)C(=O)C2=CN1Cc1ccccc1 (stereo not given)
COC(=O)N1CCc2cc(OC)c(OC)cc2C1Cc1ccc(OC)cc1 (stereo not given)
CCCCc1nc2c(c3c1C[C@H](C)OC3)CN(C(=O)NCCc1c[nH]c3ccccc13)CC2
COC(=O)C1=C(C(=O)OC)[C@@H]2N(C)c3ccccc3[C@@]23C[C@@H](CO)N(C(=O)c2cc(C)oc2C)C3=N1
COC(=O)C1=C(C(=O)OC)[C@@H]2N(C)c3ccc(OC)cc3[C@@]23C[C@@H](C(=O)OC)N(S(=O)(=O)c2c(C)noc2C)C3=N1
CCN(CC)CCCN1C=C2C(=O)C(C)(OC(=O)CCc3ccccc3)C(=O)C=C2C=C1c1ccc(C#N)cc1 (stereo not given)
COC(=O)C1=C(C(=O)OC)[C@@H]2N(C)c3ccc(OC)cc3[C@@]23C[C@@H](C(=O)OC)N(S(=O)(=O)c2ccc4c(c2)OCCN4C)C3=N1
COC(=O)N[C@@H](c1ccccc1)[C@]1(C(=O)OC)CCCC1=O
CC(C)(C)N1C(=O)[C@@H]2[C@H]3[C@H](O)[C@H](O)CC(=NOCc4ccccc4)[C@H]3CC[C@H]2C1=O
C=C(C(C)=O)C(O)c1ccc2ccccc2c1 (stereo not given)
CCCCC1=CC2=CC(=O)C(C)(OC(=O)CC)C(=O)C2=CN1CCc1ccc(Br)cc1 (stereo not given)

Potency, active:
COC(=O)C1=C(C(=O)OC)[C@@H]2N(Cc3ccccc3)c3ccccc3[C@@]23C[C@@H](C(=O)OC)N(S(=O)(=O)c2ccc4c(c2)OCCN4C)C3=N1 1.51 µM
COC(=O)C1=C(C(=O)OC)[C@@H]2N(C)c3ccccc3[C@@]23C[C@@H](C(=O)OC)N(S(=O)(=O)c2ccc4c(c2)OCCN4C)C3=N1 2.39 µM
COC(=O)[C@@H](NC(=O)N1CCc2nc(-c3ccc(OC)cc3C)c3c(c2C1)CO[C@@H](c1ccccc1)C3)C(C)C 1.9 µM
COC(=O)N1C2=C(c3ccccc3[C@@H]1CC(=O)Nc1ccc3ccc4cccc5ccc1c3c45)[C@@H]1C(=O)N(c3ccccc3)C(=O)[C@@H]1[C@H](C)C2 1.51 µM
